Screens deposited in PubChem by National Center for Advancing Translational Sciences (NCATS).
hNpr1 antagonist: antagonists of human natriuretic peptide receptor Npr1. HEK293 hNpr1 GloSensor cGMP, ANP-stimulated luminescence. Potency, µM (highest dose often 46.3 µM), usual class: inhibitors. 76,000 compounds, 1.6% hits. AID 1347048; calls by dose curve; further: nearly all actives have a fitted effect of over 60% in size
Target sequence (P16066 whole entry, looked up): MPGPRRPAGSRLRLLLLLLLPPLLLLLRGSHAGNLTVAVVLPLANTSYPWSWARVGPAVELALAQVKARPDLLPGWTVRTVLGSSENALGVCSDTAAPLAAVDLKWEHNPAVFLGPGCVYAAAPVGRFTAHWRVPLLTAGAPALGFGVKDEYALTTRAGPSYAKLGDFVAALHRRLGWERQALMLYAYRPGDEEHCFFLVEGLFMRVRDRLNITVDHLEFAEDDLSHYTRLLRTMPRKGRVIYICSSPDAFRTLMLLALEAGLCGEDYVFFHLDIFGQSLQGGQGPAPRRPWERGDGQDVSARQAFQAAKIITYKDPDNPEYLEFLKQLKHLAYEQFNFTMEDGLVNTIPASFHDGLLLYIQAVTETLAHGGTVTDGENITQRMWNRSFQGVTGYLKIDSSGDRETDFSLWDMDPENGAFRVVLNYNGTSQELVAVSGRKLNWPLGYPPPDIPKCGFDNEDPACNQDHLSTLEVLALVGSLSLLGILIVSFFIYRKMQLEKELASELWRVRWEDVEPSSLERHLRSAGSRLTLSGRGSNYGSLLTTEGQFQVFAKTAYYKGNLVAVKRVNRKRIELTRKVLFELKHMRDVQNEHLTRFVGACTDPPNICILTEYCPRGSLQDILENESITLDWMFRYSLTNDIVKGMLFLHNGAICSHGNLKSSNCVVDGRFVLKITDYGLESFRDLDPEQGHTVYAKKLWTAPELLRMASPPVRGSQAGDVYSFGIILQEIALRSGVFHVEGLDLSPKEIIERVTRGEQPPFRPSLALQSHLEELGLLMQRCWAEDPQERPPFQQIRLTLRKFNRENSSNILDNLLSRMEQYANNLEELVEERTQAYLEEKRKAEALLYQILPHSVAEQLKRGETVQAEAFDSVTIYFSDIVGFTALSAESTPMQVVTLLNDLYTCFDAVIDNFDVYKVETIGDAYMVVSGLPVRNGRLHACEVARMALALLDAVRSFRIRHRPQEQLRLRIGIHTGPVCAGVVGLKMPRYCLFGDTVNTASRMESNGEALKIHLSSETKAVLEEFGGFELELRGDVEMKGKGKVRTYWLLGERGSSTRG
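HEK293 cells stably expressing human Npr1 and cGMP GloSensor pGS-40F, loaded 2 h with 2% GloSensor reagent, given compound 30 min at room temperature. Luminescence read before and 20 min after 0.1 nM hNppA.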
FLuc inh: blocks purified firefly luciferase enzyme activity; P08659; purified P. pyralis luciferase, luminescence, biochemical; Potency, µM (titrated, usually from 115 µM), most hits filed as inhibitors; 76,000 compounds, 2.5% hits; AID 1347043; further: nearly all actives have a fitted effect of over 65% in size
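Cell-free enzyme assay, 10nM P. pyralis luciferase, luciferin and ATP each at 10uM. Inhibition profiled over a 6-point titration, read as luminescence.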
HEK293 tox: cytotoxic compounds in HEK 293 cells. HEK 293 viability, ATP luminescence (CellTiter-Glo), 48-72 h. Potency, µM (titrated, usually from 115 µM), actives largely listed as inhibitors. 94,000 compounds, 6.6% hits; further: nearly all actives have a fitted effect of over 60% in size
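HEK 293 cells at 250 cells/well were exposed to compounds by pintool transfer for 48 or 72 hr at 37 degree Celsius, 5% CO2. Viability was read as ATP-coupled luminescence with CellTiter-Glo after 10 min at room temperature.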
3T3 cytotox: NIH 3T3 cell cytotoxicity; 94,000 compounds, 4.3% hits; NIH 3T3 viability, CellTiter-Glo ATP luminescence, 48-72 h; Potency, µM (titrated, usually from 96.7 µM), actives largely listed as inhibitors; further: nearly all actives have a fitted effect of over 55% in size
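Viability of NIH 3T3 cells after 48 or 72 hr compound treatment at 37 °C was assessed by CellTiter-Glo, with luminescence imaged following a 10 min room-temperature step.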
A number is an active result; - = inactive; ? = inconclusive; . = no result shown; ! = not active in a repeat. The list is not random: actives were taken first. Their share in the collection is about 11%. Unless noted, the call rests on the fitted dose curve; in most records, active means well fitted curve in the direction sought with a large enough effect; inconclusive means small, poorly fitted or top-dose-only effect, or another doubt; inactive means no such curve, though single readings can be large; an effect the other way counts as inactive or inconclusive.

SMILES | hNpr1 antagonist | FLuc inh | HEK293 tox | 3T3 cytotox
COc1ccc([S+](=O)([O-])c2nnn3c2nc(N2CCOCC2)c2ccccc23)cc1 | . | . | - | ?
O=C(Nc1ccc2ncnc(N3CCCCC3)c2c1)c1ccc(F)c(F)c1 | - | - | 45µM | ?
COc1ccc(NC(=O)Cn2c(N3CCc4ccccc4C3)nc(C)cc2=O)cc1Cl | - | - | 39.8µM | 35.5µM
Cc1ccc(-c2cc3c(=O)n(CC(O)c4ccc(C)c(C)c4)ccn3n2)c(C)c1 (centres undefined) | ? | - | 39.8µM | ?
CC1=C[C@@H](CN)[C@H](C(C)C)C[C@H]1Cc1nc2ccc(Cl)cc2[nH]1 | - | - | 50.1µM | 44.7µM
CN(C(=O)c1ccc2c(c1)NC(C)(CNCc1ccccc1)CO2)c1ccccc1 (centres undefined) | - | - | ? | ?
COCCNC(=O)c1ccc2nc(-c3cccnc3)oc2c1 | . | . | - | -
CC1(c2noc(-c3ccccn3)n2)CCN(C(=O)CCCc2nc3ccccc3s2)CC1 | ? | - | 40µM | ?
Cc1ccc2nc3n(c2c1)[C@@H](CNS(=O)(=O)Cc1ccccc1)COC3 | ? | - | ? | ?
N#Cc1ccc(CN2CCc3ncc(C(=O)NCCOc4ccccc4)n3CC2)cc1 | ? | - | 71µM | ?
O=C(C1CCCCC1)N1CCC2(CC1)CC(N(Cc1ccc(F)cc1)C1CC1)CCO2 (centres undefined) | - | - | 45µM | ?
Cc1ccc(C)c(C(=O)N[C@@H]2CN(Cc3ccccn3)C[C@H]2CN(C)C)c1 | - | - | 79.4µM | -
CNC(=O)c1cccc2c1CCN2C(=O)Nc1ccc(F)cc1 | 11µM | 0.71µM | - | -
Cc1ccc(C(=O)N2CCN(Cc3ccc(=O)n(C)c3)CC2)cc1F | - | - | - | -
O=C1NCCCCCN(Cc2cccnc2)[C@@H]2CN(Cc3cccc(F)c3)CC[C@@H]12 | - | - | ? | -
COc1ccc(C(=O)N[C@@H]2CCC[C@@H]2C(=O)N2CCN(c3cc(C)ccc3C)CC2)cc1 | - | - | ? | -
Cc1ccccc1-c1cc(-c2c(C)noc2C)c2cncn2c1 | - | - | 45µM | ?
CC(C)Cn1c(=O)c(C(=O)Nc2cccc(Cl)c2)nc2cccnc21 | . | . | - | -
O=C(NC1CC1)c1nc(-c2cccc(F)c2)c2cnccn12 | - | - | ? | ?
O=C1CCN(C(=O)C2CCN(Cc3c[nH]c4ccccc34)CC2)CCCCCCN1 | - | - | - | -
CC1CCC2(CC1)OCC(C(=O)NCc1ccccc1F)N2C(=O)c1ccccc1F (centres undefined) | - | - | 79.4µM | -
O=C(CC(c1cccc2c1OCO2)c1c[nH]c2ccccc12)NCc1ccccc1 (centres undefined) | - | - | ? | ?
O=C(NCCOc1ccccc1)c1nc2c(o1)CCN(Cc1cccc(F)c1)CC2 | ? | - | ? | ?
Cc1noc(C)c1-c1cc2c(cc(C)n2CCN(C)C)c(Nc2ccncn2)n1 | - | - | 100µM | 25µM
O=C(NCc1ccc(F)cc1)c1nc(-c2ccc(Cl)nc2)c2ccccn12 | . | . | - | -
SMILES | hNpr1 antagonist | FLuc inh | HEK293 tox | 3T3 cytotox
CCOC(=O)C1CCCN(C(=O)C2CCc3nnc(C4CCN([S+](=O)([O-])c5ccccc5Cl)CC4)n32)C1 (centres undefined) | . | . | - | -
COc1ccc(C(=O)NC2CCN(C(=O)N3CC4CC(C3)[C@H]3CCCC(=O)N3C4)CC2)cc1F (some centres undefined) | - | - | - | -
COc1ccccc1-c1cc(C(=O)NCc2ccccc2F)c2cnn(C)c2n1 | . | . | - | -
O=C1N(Cc2ccccc2)c2ccccc2C12CCN(Cc1cncs1)C2 (centres undefined) | - | - | ? | ?
CCC(=O)N1CCC2(CC1)CN(c1ccccc1)C2=O | - | - | - | -
CC(=O)N1CCCC(C(=O)N2CCC(c3nc4ncccc4[nH]3)CC2)C1 (centres undefined) | . | . | - | -
CC1=C[C@@H](CN2CCN(c3ccccn3)CC2)[C@H](C(C)C)C[C@H]1Cc1nnc(-c2ccc(C)cc2)o1 | - | - | ? | ?
O=c1n(-c2ccc(C(F)(F)F)cc2)nc2n1CCN(Cc1ccc(F)cc1)C2 | - | - | 32µM! | 40µM
COCC1CN(C(C)=O)CC12CCN(Cc1cccc(Br)c1)CC2 (centres undefined) | - | - | 79.4µM | -
O=C(COc1ccc(-c2nnc3n2CCCC3)cc1)Nc1ccc(F)cc1 | - | - | - | -
Cc1c(-c2ccccc2)[nH]c2c(CNC(=O)CN3C(=O)CNC3=O)cc(Cl)cc12 | - | 10µM | ? | ?
O=C(NCc1cccc(C(F)(F)F)c1)c1ccc2nc(-c3ccccn3)oc2c1 | . | . | ? | 39.8µM
N#CC1CCN(C(=O)c2nc(-c3cc(Cl)cc(Cl)c3)c3ccccn23)CC1 | - | - | 25µM | ?
CN(Cc1cccc(CCN)c1)Cc1cccc2ncccc12 | - | - | 44.7µM | ?
Cc1ccc(CN2CCC3(CC2)OC(=O)N(Cc2ccc(O)cc2)C3(C)c2ccccc2)o1 (centres undefined) | - | - | ? | ?
Cc1noc(C)c1-c1cc2cc(C(C)C)oc2c(N(C)CCN(C)C)n1 | - | - | 35µM | 25µM
COc1ccc(CN2CCN3C(=O)N(Cc4ccc(C)cc4)C[C@H]3C2)cc1 | ? | - | ? | ?
Cc1ccc(C(=O)N2CCN(c3cc(-c4ccccc4)[nH]n3)CC2)cc1F | - | - | ? | ?
O=C(O)Cn1ccc2cc(OCC3CCN(C(=O)OC4CCCC4)CC3)cnc21 | - | ? | - | 31.6µM
O=C1COCC2(CN(c3ccc(C(F)(F)F)cn3)C2)CN1c1ccc(F)cc1 | - | - | ? | ?
O=C(C1CCCC1)N1CCC2(C1)C(=O)N(CCc1ccccc1)c1ccccc12 (centres undefined) | - | - | 40µM! | ?
O=C(c1nc(-c2ccc(F)cc2)c2ccccn12)N1CCOCC1 | - | - | 112µM | -
Cn1ncc2c(C(=O)NCCc3ccc(Cl)cc3)cc(-c3cccnc3)nc21 | . | . | 31.6µM | ?
Cc1cc(C)cc(NC(=O)c2cc(-c3ccc[nH]3)n[nH]2)c1 | - | 20µM | ? | ?
COC(=O)CNC(=O)c1nc2cccnc2n(-c2ccc(OC)cc2)c1=O | . | . | - | -
SMILES | hNpr1 antagonist | FLuc inh | HEK293 tox | 3T3 cytotox
CC(C)C[C@@H]1N[C@H](C(=O)NCc2cccnc2)Cc2c[nH]c3cccc1c23 | - | - | 25µM | ?
COc1ccc(-c2cc(C[C@H]3CNCC[C@H]3CC(=O)Nc3ccccc3)no2)cc1 | - | - | 44.7µM | 39.8µM
Cc1ccc(-c2cc3c(=O)n(CCNC(=O)c4ccc(Cl)cc4)ccn3n2)c(C)c1 | - | - | 39.8µM | ?
C#CCNC(=O)c1ccc2nnc(-c3ccc(Cl)cc3)n2c1 | . | . | - | ?
CCS(=O)(=O)N1CCOC[C@H](Oc2ccc(C(F)(F)F)cn2)C1 | - | - | - | ?
Cc1ccc(C(CC(=O)N2CCCCC2)c2cn(C)c3ccccc23)cc1 (centres undefined) | - | - | 50µM | ?
CCc1ccc(NC(=O)Cn2c(N3CCN(c4ccccc4)CC3)nc(C)cc2=O)cc1 | - | - | ? | -
Cc1ncc2n1C(=O)N(C1CCN(Cc3ccc(F)cc3)CC1)C2 | - | - | ? | -
